Test results reported in PubChem BioAssay (EPA / NIEHS).
The source made the active and inactive calls. Rule for the calls: active = hit-call score of the fitted dose curve at least 0.9, where 1 is the maximum; inactive = score below 0.9.

Columns and labels:
[1] = CEETOX_H295R_PROG: CeeTox H295R High-throughput Steroidogenesis Assay for Progesterone (PROG) (AID 2283442); details: actives raise or lower the signal;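 for AC50: human H295R adrenal cells primed with 10 µM forskolin before dosing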
Method in brief: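 Progesterone read-out: HPLC-MS/MS on MTBE extracts of conditioned medium after 48 h chemical exposure of forskolin-primed (10 uM, 48 h) H295R cells. Gain or loss of signal was fitted relative to DMSO baseline.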

[2] = read-out: Tumor necrosis factor receptor superfamily member 6 (Homo sapiens) (UniProt P25445); assay: LTEA_HepaRG_FAS: Life Technologies and Expression Analysis (LTEA) Assay for Fas cell surface death receptor (FAS) using HepaRG (AID 2283447); details: mRNA level, 48 h; actives raise or lower the signal
Method in brief: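 FAS transcript level was measured by TaqMan qRT-PCR against three housekeeping genes after 48 h chemical exposure. Cells were HepaRG, 0.5% DMSO vehicle, with a top concentration of 100 uM and half-log dilutions over eight points, in duplicate.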

[3] = read-out: Fatty acid synthase (Homo sapiens) (UniProt P49327); assay: LTEA_HepaRG_FASN: Life Technologies and Expression Analysis (LTEA) Assay for Fatty Acid Synthase (FASN) using HepaRG (AID 2283448); details: mRNA level, 48 h; actives raise or lower the signal;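 for AC50: differentiated human HepaRG liver cells in serum-free induction medium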
Method in brief: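 Transcript-level assay: HepaRG liver cells are treated for 48 h across an eight-point range topping at 100 uM, and FASN mRNA, normalized to three housekeeping genes, is compared with DMSO controls in both directions.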

[4] = read-out: Cyclin Dependent Kinase Inhibitor 1A (CDKN1A), CDKN1A (gene 1026); assay: LTEA_HepaRG_CDKN1A: Life Technologies and Expression Analysis (LTEA) Assay for Cyclin Dependent Kinase Inhibitor 1A (CDKN1A) using HepaRG (AID 2283450); details: mRNA level, 48 h; actives raise or lower the signal
Method in brief: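 HepaRG, 48 h dosing, 8-pt half-log series from 100 uM top, 0.5% DMSO vehicle, duplicates. Readout: TaqMan qRT-PCR of CDKN1A transcript, housekeeping-normalized (ACTB, GAPDH, POLR2A). Up/down curve fit relative to DMSO.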

[5] = read-out: Cyclin D1 (CCND1), CCND1 (gene 595); assay: LTEA_HepaRG_CCND1: Life Technologies and Expression Analysis (LTEA) Assay for Cyclin D1 (CCND1) using HepaRG (AID 2283451); details: mRNA level, 48 h; actives raise or lower the signal;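 for AC50: differentiated human HepaRG liver cells in serum-free induction medium; TaqMan qRT-PCR transcript level normalised to ACTB GAPDH and POLR2A housekeeping genes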
Method in brief: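 qRT-PCR (Fluidigm 96.96 array) read-out of transcript level, housekeeping-normalized (ACTB/GAPDH/POLR2A). HepaRG cells, 48 h chemical exposure, 8-point half-log series from 100 uM, 0.5% DMSO vehicle; gain or loss relative to DMSO baseline.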

[6] = read-out: catalase (CAT), CAT (gene 847); assay: LTEA_HepaRG_CAT: Life Technologies and Expression Analysis (LTEA) Assay for catalase (CAT) using HepaRG (AID 2283452); details: mRNA level, 48 h; actives raise or lower the signal
Method in brief: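 Expression of CAT was quantified by TaqMan qRT-PCR with ACTB/GAPDH/POLR2A normalization after 48 h chemical exposure of HepaRG. Eight-point half-log series, top 100 uM, in 0.5% DMSO; gain or loss fitted against vehicle.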

[7] = read-out: flavin-containing dimethylaniline monooxygenases 3 (FMO3), FMO3 (gene 2328); assay: LTEA_HepaRG_FMO3: Life Technologies and Expression Analysis (LTEA) Assay for flavin-containing dimethylaniline monooxygenases 3 (FMO3) using HepaRG (AID 2283453); details: mRNA level, 48 h; actives raise or lower the signal;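 for AC50: differentiated human HepaRG liver cells in serum-free induction medium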
Method in brief: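 HepaRG, 48 h exposure, 8-pt half-log series from 100 uM, 0.5% DMSO vehicle, duplicates; FMO3 transcript by Fluidigm TaqMan qRT-PCR, housekeeping-normalized; gain/loss fit vs DMSO.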

[8] = read-out: Cytochrome P450 (CYP1A1), CYP1A1 (gene 1543); assay: LTEA_HepaRG_CYP1A1: Life Technologies and Expression Analysis (LTEA) Assay for Cytochrome P450 (CYP1A1) using HepaRG (AID 2283454); details: mRNA level, 48 h; actives raise or lower the signal
Method in brief: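 qRT-PCR read-out: CYP1A1 transcript normalized to three housekeeping genes, fitted bidirectionally against 0.5% DMSO vehicle baseline. Human HepaRG cells, 48 h chemical exposure, 8-point half-log series topping at 100 uM.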

[9] = read-out: CFLAR gene, CFLAR (gene 8837); assay: LTEA_HepaRG_CFLAR: Life Technologies and Expression Analysis (LTEA) Assay for CFLAR gene using HepaRG (AID 2283455); details: mRNA level, 48 h; actives raise or lower the signal
Method in brief: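 HepaRG, 48 h exposure, 8-pt conc-response (100 uM top, half-log), 0.5% DMSO vehicle, duplicates. CFLAR expression by qRT-PCR; ACTB/GAPDH/POLR2A normalization; gain or loss fit vs DMSO baseline.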

[10] = read-out: Forkhead box O1 (FOXO1), FOXO1 (gene 2308); assay: LTEA_HepaRG_FOXO1: Life Technologies and Expression Analysis (LTEA) Assay for Forkhead box O1 (FOXO1) using HepaRG (AID 2283456); details: mRNA level, 48 h; actives raise or lower the signal
Method in brief: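 Readout is FOXO1 transcript level by multiplexed qRT-PCR against three housekeeping genes, curve-fitted in both directions relative to 0.5% DMSO vehicle. Human HepaRG cultures received chemicals for 48 h, up to 100 uM in half-log steps.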

[11] = read-out: growth arrest and DNA damage 45 (GADD45A), GADD45A (gene 1647); assay: LTEA_HepaRG_GADD45A: Life Technologies and Expression Analysis (LTEA) Assay for growth arrest and DNA damage 45 (GADD45A) using HepaRG (AID 2283458); details: mRNA level, 48 h; actives raise or lower the signal
Method in brief: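 Human HepaRG liver cells are treated in duplicate for 48 h with chemicals in 0.5% DMSO, highest concentration 100 uM. Expression is read by qRT-PCR and analyzed in both directions against vehicle.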

[12] = read-out: Forkhead box O3 (FOXO3), FOXO3 (gene 2309); assay: LTEA_HepaRG_FOXO3: Life Technologies and Expression Analysis (LTEA) Assay for Forkhead box O3 (FOXO3) using HepaRG (AID 2283459); details: mRNA level, 48 h; actives raise or lower the signal
Method in brief: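 HepaRG, 48 h post-dose; 8 conc., half-log from 100 uM, 0.5% DMSO, duplicates; serum-free induction medium. Readout: FOXO3 mRNA, TaqMan qRT-PCR, housekeeping-normalized. Bidirectional curve fit vs DMSO baseline.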

[13] = read-out: ABC Transporter (ABCB1), ABCB1 (gene 5243); assay: LTEA_HepaRG_ABCB1: Life Technologies and Expression Analysis (LTEA) Assay for ABC Transporter (ABCB1) using HepaRG (AID 2283460); details: mRNA level, 48 h; actives raise or lower the signal
Method in brief: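 Expression of ABCB1 was quantified by qRT-PCR against three housekeeping genes after human HepaRG cultures received test chemicals for 48 hours. Concentrations spanned eight half-log steps topping at 100 uM in 0.5% DMSO; gain or loss of signal was fitted relative to vehicle.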

[14] = read-out: growth arrest and DNA damage 45 (GADD45B), GADD45B (gene 4616); assay: LTEA_HepaRG_GADD45B: Life Technologies and Expression Analysis (LTEA) Assay for growth arrest and DNA damage 45 (GADD45B) using HepaRG (AID 2283461); details: mRNA level, 48 h; actives raise or lower the signal
Method in brief: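 qRT-PCR read-out (Fluidigm TaqMan, housekeeping-normalized) of mRNA change in human HepaRG cells after 48 h chemical exposure; 8-point curve, top 100 uM, half-log steps, 0.5% DMSO vehicle; gain or loss fitted relative to DMSO baseline.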

[15] = read-out: ABC Transporter (ABCC3), ABCC3 (gene 8714); assay: LTEA_HepaRG_ABCC3: Life Technologies and Expression Analysis (LTEA) Assay for ABC Transporter (ABCC3) using HepaRG (AID 2283462); details: mRNA level, 48 h; actives raise or lower the signal
Method in brief: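 qRT-PCR read-out of ABCC3 transcript, normalized to three housekeeping genes (ACTB, GAPDH, POLR2A), after 48 h chemical exposure of human HepaRG cells. Eight half-log concentrations, highest 100 uM, in 0.5% DMSO; gain or loss fitted relative to DMSO baseline.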

[16] = read-out: ABC Transporter (ABCB11), ABCB11 (gene 8647); assay: LTEA_HepaRG_ABCB11: Life Technologies and Expression Analysis (LTEA) Assay for ABC Transporter (ABCB11) using HepaRG (AID 2283463); details: mRNA level, 48 h; actives raise or lower the signal
Method in brief: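 ABCB11 transcript levels are read by Fluidigm TaqMan qRT-PCR after 48 h chemical treatment of human HepaRG cells. Concentrations span 100 uM downward in half-log steps with 0.5% DMSO; gain or loss is fitted against DMSO controls.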

[17] = read-out: ABC Transporter (ABCC2), ABCC2 (gene 1244); assay: LTEA_HepaRG_ABCC2: Life Technologies and Expression Analysis (LTEA) Assay for ABC Transporter (ABCC2) using HepaRG (AID 2283464); details: mRNA level, 48 h; actives raise or lower the signal
Method in brief: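 qRT-PCR (TaqMan, Fluidigm array) read-out of ABCC2 mRNA, normalized to three housekeeping genes. Differentiated HepaRG cells were treated 48 h in serum-free induction medium with 8-point half-log series from 100 uM in 0.5% DMSO; curves fitted bidirectionally relative to DMSO.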

[18] = read-out: Broad substrate specificity ATP-binding cassette transporter ABCG2 (Homo sapiens) (UniProt Q9UNQ0); assay: LTEA_HepaRG_ABCG2: Life Technologies and Expression Analysis (LTEA) Assay for ABC Transporter (ABCG2) using HepaRG (AID 2283465); details: mRNA level, 48 h; actives raise or lower the signal
Method in brief: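 Read-out is ABCG2 mRNA induction or loss quantified by qRT-PCR after 48 h chemical treatment of human HepaRG cells, normalized to three housekeeping genes. Concentrations reached 100 uM top in half-log steps; fitting was bidirectional against 0.5% DMSO.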

[19] = read-out: Cyclin D2 (CCND2), CCND2 (gene 894); assay: LTEA_HepaRG_CCND2: Life Technologies and Expression Analysis (LTEA) Assay for Cyclin D2 (CCND2) using HepaRG (AID 2283449); details: mRNA level, 48 h; actives raise or lower the signal
Method in brief: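 Read-out is CCND2 mRNA level measured by qRT-PCR in human HepaRG liver cells and normalised to three housekeeping genes. Chemicals were applied for 48 h at up to 100 uM, with gain or loss fitted relative to 0.5% DMSO.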

[20] = CEETOX_H295R_TESTO: CeeTox H295R High-throughput Steroidogenesis Assay for Testosterone (TESTO) (AID 2283457); details: actives raise or lower the signal;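 note: cells exposed to chemicals for 48 h before medium collection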
Method in brief: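 Readout: testosterone quantified by HPLC-MS/MS (C18, ESI positive) after MTBE liquid-liquid extraction of culture medium. Cells were H295R, 48 h chemical exposure per OECD 456 with modifications. Gain or loss of signal fitted relative to DMSO.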

Measured: AC50

Broad substrate specificity ATP-binding cassette transporter ABCG2 (Homo sapiens), sequence (Q9UNQ0 whole entry, looked up): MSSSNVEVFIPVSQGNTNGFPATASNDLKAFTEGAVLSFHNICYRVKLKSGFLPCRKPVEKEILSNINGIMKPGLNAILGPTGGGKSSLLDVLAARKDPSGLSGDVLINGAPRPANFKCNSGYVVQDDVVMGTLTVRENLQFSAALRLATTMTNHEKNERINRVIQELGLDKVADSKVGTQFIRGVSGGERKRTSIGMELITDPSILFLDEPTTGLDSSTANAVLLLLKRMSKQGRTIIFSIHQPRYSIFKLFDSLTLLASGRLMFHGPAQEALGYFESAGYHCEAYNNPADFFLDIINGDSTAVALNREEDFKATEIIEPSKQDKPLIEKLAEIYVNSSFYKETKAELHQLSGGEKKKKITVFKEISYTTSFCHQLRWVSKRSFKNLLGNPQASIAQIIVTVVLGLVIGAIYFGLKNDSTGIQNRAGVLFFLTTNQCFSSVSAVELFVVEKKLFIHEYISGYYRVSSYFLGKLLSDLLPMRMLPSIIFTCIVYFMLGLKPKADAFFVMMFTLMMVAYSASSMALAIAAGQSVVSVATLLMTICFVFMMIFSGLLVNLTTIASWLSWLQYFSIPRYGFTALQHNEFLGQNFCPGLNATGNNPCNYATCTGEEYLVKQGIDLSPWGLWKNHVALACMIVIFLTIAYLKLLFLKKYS
Fatty acid synthase (Homo sapiens), sequence (P49327 whole entry, looked up): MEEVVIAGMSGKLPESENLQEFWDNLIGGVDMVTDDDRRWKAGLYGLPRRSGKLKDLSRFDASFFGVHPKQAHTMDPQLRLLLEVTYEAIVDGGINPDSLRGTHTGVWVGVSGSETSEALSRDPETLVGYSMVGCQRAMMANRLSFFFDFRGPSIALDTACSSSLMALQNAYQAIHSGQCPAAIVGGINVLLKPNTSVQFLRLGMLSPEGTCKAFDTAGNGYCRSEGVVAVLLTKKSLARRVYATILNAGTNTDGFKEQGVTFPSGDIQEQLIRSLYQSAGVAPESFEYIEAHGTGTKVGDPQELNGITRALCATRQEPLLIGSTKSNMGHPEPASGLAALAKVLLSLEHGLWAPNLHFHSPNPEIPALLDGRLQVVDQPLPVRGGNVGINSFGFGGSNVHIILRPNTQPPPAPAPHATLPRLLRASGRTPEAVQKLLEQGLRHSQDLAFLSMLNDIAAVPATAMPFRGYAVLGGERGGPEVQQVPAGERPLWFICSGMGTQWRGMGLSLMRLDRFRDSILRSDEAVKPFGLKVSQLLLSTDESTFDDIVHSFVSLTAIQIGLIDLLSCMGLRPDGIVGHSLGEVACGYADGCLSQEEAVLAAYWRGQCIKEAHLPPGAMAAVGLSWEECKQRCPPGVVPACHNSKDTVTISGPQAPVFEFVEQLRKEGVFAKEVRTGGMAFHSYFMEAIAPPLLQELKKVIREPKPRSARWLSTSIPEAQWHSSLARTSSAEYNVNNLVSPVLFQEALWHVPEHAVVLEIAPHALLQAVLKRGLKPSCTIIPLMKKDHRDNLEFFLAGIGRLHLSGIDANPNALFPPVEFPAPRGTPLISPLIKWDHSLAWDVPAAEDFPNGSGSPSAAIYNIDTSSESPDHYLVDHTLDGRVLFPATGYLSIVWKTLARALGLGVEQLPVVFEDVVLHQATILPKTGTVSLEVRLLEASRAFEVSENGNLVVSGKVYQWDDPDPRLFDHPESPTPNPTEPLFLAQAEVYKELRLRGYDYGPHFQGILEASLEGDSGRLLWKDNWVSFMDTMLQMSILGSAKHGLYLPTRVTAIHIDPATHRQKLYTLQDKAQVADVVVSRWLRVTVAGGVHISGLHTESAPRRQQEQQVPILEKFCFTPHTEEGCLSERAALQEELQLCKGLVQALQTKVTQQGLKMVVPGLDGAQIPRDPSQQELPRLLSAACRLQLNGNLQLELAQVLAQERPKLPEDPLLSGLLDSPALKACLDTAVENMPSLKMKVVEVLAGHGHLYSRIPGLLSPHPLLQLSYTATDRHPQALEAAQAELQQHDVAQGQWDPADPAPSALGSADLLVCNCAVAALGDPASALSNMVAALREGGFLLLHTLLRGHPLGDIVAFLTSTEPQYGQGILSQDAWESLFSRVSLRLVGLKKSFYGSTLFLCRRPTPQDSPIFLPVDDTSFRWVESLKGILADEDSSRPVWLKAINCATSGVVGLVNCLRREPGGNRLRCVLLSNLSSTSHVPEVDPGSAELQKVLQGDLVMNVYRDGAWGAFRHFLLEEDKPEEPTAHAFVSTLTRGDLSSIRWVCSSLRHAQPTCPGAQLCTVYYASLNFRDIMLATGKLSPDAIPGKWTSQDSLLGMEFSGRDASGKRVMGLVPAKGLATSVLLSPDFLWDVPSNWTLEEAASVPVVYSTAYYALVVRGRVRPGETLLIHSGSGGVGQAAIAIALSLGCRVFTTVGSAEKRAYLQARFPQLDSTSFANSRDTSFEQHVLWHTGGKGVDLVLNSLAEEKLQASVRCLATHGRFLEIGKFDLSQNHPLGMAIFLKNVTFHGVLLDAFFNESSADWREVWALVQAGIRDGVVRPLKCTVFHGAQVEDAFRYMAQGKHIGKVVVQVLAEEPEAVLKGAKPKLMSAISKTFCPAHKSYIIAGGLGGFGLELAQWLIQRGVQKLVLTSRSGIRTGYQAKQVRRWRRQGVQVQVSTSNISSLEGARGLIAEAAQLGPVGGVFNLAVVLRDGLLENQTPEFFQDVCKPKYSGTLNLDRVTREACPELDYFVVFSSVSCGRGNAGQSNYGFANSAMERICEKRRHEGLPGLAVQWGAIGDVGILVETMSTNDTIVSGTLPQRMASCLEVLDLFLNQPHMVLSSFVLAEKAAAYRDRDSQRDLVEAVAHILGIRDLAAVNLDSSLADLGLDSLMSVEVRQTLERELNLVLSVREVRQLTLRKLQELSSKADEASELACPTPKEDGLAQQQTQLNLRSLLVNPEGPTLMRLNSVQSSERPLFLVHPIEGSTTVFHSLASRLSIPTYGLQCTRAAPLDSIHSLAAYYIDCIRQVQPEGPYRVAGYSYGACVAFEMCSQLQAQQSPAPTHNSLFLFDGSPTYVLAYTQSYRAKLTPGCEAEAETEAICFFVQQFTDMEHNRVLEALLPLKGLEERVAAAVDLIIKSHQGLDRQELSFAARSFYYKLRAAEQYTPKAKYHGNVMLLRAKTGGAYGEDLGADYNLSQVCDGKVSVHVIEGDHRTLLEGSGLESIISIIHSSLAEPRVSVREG

FC(F)C(F)(F)OCC(Cn1cncn1)c1ccc(Cl)cc1Cl (stereo unspecified)
inactive: [1] | [12] | [13] | [14]
active: [2] 72.2 µM | [3] 81.5 µM | [4] 33.6 µM | [5] 97.3 µM | [6] 49.8 µM | [7] 35.6 µM | [8] 3.17 µM | [9] 78.4 µM | [10] 75.3 µM | [11] 74.2 µM | [15] 21.1 µM | [16] 36.6 µM | [17] 75.9 µM | [18] 15 µM

COP(=O)(NC(C)=O)SC (stereo unspecified)
not listed: [14] | [15] | [19] | [20]
inactive: all other assays above

CN(C)C(=O)Nc1cccc(C(F)(F)F)c1
active: [11] 79.2 µM
not listed: [8] | [14] | [20]
inactive: all other assays above

CCCCSP(=O)(SCCCC)SCCCC
active: [8] 27.6 µM | [13] 50 µM | [16] 73.9 µM | [18] 50 µM
not listed: [1] | [15] | [20]
inactive: all other assays above

CSc1nnc(C(C)(C)C)c(=O)n1N
not listed: [8] | [20]
inactive: all other assays above

C#CC(C)(C)NC(=O)c1cc(Cl)cc(Cl)c1
active: [1] 10.4 µM | [3] 0.0239 µM | [8] 33 µM | [13] 50 µM | [17] 27.3 µM
not listed: [20]
inactive: all other assays above

CC(C1CC1)C(O)(Cn1cncn1)c1ccc(Cl)cc1 (stereo unspecified)
active: [1] 2.23 µM | [7] 77.7 µM | [13] 13.1 µM
not listed: [8] | [15] | [20]
inactive: all other assays above

CCOP(=S)(OCC)Oc1cc(C)nc(C(C)C)n1
active: [1] 26 µM
not listed: [8] | [15] | [19] | [20]
inactive: all other assays above

COc1ccc(C(=CC(=O)N2CCOCC2)c2ccc(Cl)cc2)cc1OC
active: [8] 50 µM | [20] 32.8 µM | [17] 11 µM
not listed: [14] | [15]
inactive: all other assays above

CCCSP(=O)(OCC)Oc1ccc(Br)cc1Cl (stereo unspecified)
active: [8] 29.4 µM
not listed: [14] | [15] | [20]
inactive: all other assays above

CCCOCC(=Nc1ccc(Cl)cc1C(F)(F)F)n1ccnc1
active: [1] 0.336 µM | [3] 50 µM | [6] 37.6 µM | [7] 73 µM | [8] 12.8 µM | [9] 50 µM | [10] 50 µM | [12] 40 µM | [13] 80.5 µM | [14] 92 µM | [16] 17.6 µM | [17] 78.4 µM | [18] 15.8 µM
inactive: [2] | [19] | [4] | [5] | [11]

CC1(C(=O)Nc2ccc(O)c(Cl)c2Cl)CCCCC1
active: [1] 7.63 µM | [8] 67.2 µM
not listed: [3] | [15] | [20]
inactive: all other assays above

CNC(=O)Oc1cccc2c1OC(C)(C)O2
active: [1] 4.74 µM
not listed: [19] | [20]
inactive: all other assays above
